The values below come from PubChem BioAssay (NCATS).

Results filed as inconclusive are left out. Activity calls are given as the source filed them. Unless noted, calls come from the whole dose curve; as a rule, active = well fitted curve in the direction sought with a large enough effect; inconclusive = small, poorly fitted or top-dose-only effect, or another doubt; inactive = no such curve, though single readings can be large; an effect the other way counts as inactive or inconclusive.

For experiment [1], the target named is Lysosomal acid glucosylceramidase (Homo sapiens) (UniProt P04062). Briefly: Glucocerebrosidase-p2 (AID 348; in the data active = potency below about 10 µM; note: potency is the fitted concentration of half-maximal effect). The settings on record: purified GBA, blue fluorogenic substrate, 40 min. Put shortly:
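Compounds titrated from 0.6 nM upwards against 0.2 nM enzyme in pH 5.9 citric acid/KH2PO4, taurocholate, tween-20; blue fluorogenic substrate 80 uM, 40 min room temperature, stopped and read Ex 365/Em 440 for AC50.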

The nature of experiment [2]: NFAT Signaling Pathway (AID 444; active = well fitted curve in either direction with a large enough effect, not every such curve was filed as active;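 note: carbachol stimulus at about its EC50 of 1 µM final; % is set by controls: 0 for no effect and ±100 for the full control effect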). The settings on record: Jurkat NFAT-bla M1, carbachol, beta-lactamase ratio, 5 h; at 7.69 µM (top of the series) unless noted. Put shortly: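 Jurkat cells with NFAT-driven β-lactamase reporter and co-expressed M1 receptor, stimulated with carbachol (final 1 uM, ~EC50), compound titration, 5 h at 37 °C. CCF4 loaded 1 h at RT; 460/530 nm ratio gave %activity and AC50.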

Experiment [3] has as its target Glucocorticoid receptor (Homo sapiens) (UniProt P04150). Briefly: GR-EFC Redistribution (AID 451; calls by dose curve; note: potency is the fitted concentration of half-maximal effect). The settings on record: CHO-K1 GR-EFC translocation, beta-gal luminescence, 2 h. Put shortly: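 CHO-K1 cells expressing nuclear EA and GR-ED fragments of b-gal; compounds titrated up to 46 uM final, 2 h at 37 C. GR nuclear translocation read as complemented b-gal luminescence after 1 h RT detection.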

Experiment [4] deals with Mitogen-activated protein kinase 10 (Mus musculus) (UniProt Q61831). Briefly: JNK3 AlphaScreen Assay (AID 530; active = well fitted curve in either direction with a large enough effect, not every such curve was filed as active;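 note: kinase came from lysate of stimulated human HepG2 cells; signal reports phosphorylation of biotinylated GST-cJun 1-79 at Ser73 with 10 µM ATP; % is set by controls: 0 for no effect and ±100 for the full control effect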). The settings on record: JNK3 lysate, c-Jun phosphorylation; series mostly up to 57.1 µM. A digest of the protocol:
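Pre-activated (IL-1β/TNFα) JNK3 in HepG2 lysates phosphorylates biotin-GST-cJun(1-79), 10 uM ATP; anti-phospho-cJun(Ser73) AlphaScreen read at room temperature, pH 7.6 Tris buffer. Compounds pre-incubated 15 min as titrations.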

The target in experiment [5] is 3',5'-cyclic-AMP phosphodiesterase 4B (Homo sapiens) (UniProt Q07343). Nature of the experiment: qHTS Assay for Inhibitors of PDE-IV (AID 607; active = well fitted activation curve with a large enough effect in the main read-out, with a control signal flat, not every such curve was filed as active; note: % of control where 0% means no effect). The settings on record: HEK293 ACTOne CNG channel cells, membrane potential fluorescence; series mostly up to 22.9 µM. Put shortly:
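Live HEK293 cells with a modified cyclic nucleotide-gated (CNG) channel report intracellular cAMP via membrane-potential dye fluorescence (ex 535/em 590 nm). Endogenous PDE-IV was targeted. Compounds were tested at up to 22.9 uM final; RO 20-1724 100 uM served as control.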
On the technique in general: Quantitative high-throughput screening tests each substance at several concentrations.

The nature of experiment [6]: qHTS Assay for Lipid Storage Modulators (AID 1519; calls by dose curve). The settings on record: Drosophila S3 cells, BODIPY lipid droplet/cell ratio, laser cytometry, cells loaded with oleic acid; for activity change, negative = inhibition: at 57.5 µM (top of the series). Put shortly:
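Cells seeded at 5,000 per well were treated with compounds over a concentration series and loaded with oleic acid (400 uM, as added). Lipid droplet fluorescence (488 nm excitation, 500-530 nm channel) was read by laser-scanning cytometry and normalized to 20 uM Triacsin C.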

Experiment [7] can be described thus: Primary qHTS for small molecule stabilizers of the endoplasmic reticulum resident proteome: Secreted ER Calcium Modulated Protein (SERCaMP) assay (AID 1508630). Note: % is set by controls: 0 for no effect and ±100 for the full control effect. The settings on record: SH-SY5Y GLuc-SERCaMP (Gaussia luciferase released on ER calcium loss) secretion, thapsigargin, luminescence; series mostly up to 38.4 µM. Put shortly: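 GLuc-SERCaMP-expressing SH-SY5Y cells, pretreated 16 h with compound, are challenged with thapsigargin to empty ER calcium stores; after 4 h, coelenterazine is added directly to the medium and luminescence is imaged.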

Experiment [8] has as its target Cytochrome P450 1A2 (Homo sapiens) (UniProt P05177). Nature of the experiment: p450-cyp1a2 (AID 410; calls by dose curve; note: potency is the fitted concentration of half-maximal effect;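 for activity change, negative = inhibition: -100% = full effect of reference inhibitor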). The settings on record: recombinant CYP1A2, luciferin-ME demethylation, luminescence; series mostly up to 57 µM. A digest of the protocol: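 Luminescent readout of luciferin formed from Luciferin-ME by human CYP1A2; data normalized against complete inhibition by 57 uM furafylline. Enzyme 20nM, substrate 100uM at Km, 100mM KPO4 buffer, 60 min reaction at room temperature.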

Experiment [9] in a line: Stat Signaling Pathway (AID 446; active = well fitted curve in either direction with a large enough effect, not every such curve was filed as active;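 note: ME-180 cervical cancer cells given 40 pM IL-6 alongside compound; SIE-controlled beta-lactamase reporter measured as 460/530 nm FRET emission ratio; % is set by controls: 0 for no effect and ±100 for the full control effect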). The settings on record: ME-180 SIE beta-lactamase reporter, IL-6 stimulated, 5 h; at 7.69 µM (top of the series) unless noted. Put shortly:
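IL-6/STAT signaling read in ME-180 cells via an SIE beta-lactamase reporter. Stimulus was 40 pM IL-6 (its AC50) for 5 hrs, so both activation and inhibition register.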

Experiment [10] deals with Cytochrome P450 3A4 (Homo sapiens) (UniProt P08684). Nature of the experiment: qHTS Assay for Activators of Cytochrome P450 3A4 (AID 885). Note: nearly all actives have a fitted effect of over 65% in size. The settings on record: recombinant CYP3A4, Luciferin-PPXE luminescence, 60 min; series mostly up to 57.1 µM. A digest of the protocol: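 Quantitative HTS format: compounds preincubated with 20nM human CYP3A4 and Luciferin-PPXE substrate at KM, reaction started by NADPH regeneration, stopped after 60 min, luciferase luminescence read 20 min later.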

Experiment [11] can be described thus: AP1 Signaling Pathway (AID 357; active = well fitted curve in either direction with a large enough effect, not every such curve was filed as active). The settings on record: ME-180 (cervical carcinoma) AP-1-bla reporter, EGF-induced, beta-lactamase ratio, 5 h; at 7.69 µM (top of the series) unless noted. A digest of the protocol:
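Beta-lactamase reporter under AP-1 response element, ME-180 background. Stimulus: EC50 EGF. Compound exposure 5 h, 37 °C. Detection: CCF4, 2.5 h RT, 460/530 nm. Values: AC50 from titration.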

Experiment [12] deals with Glucocorticoid receptor (Homo sapiens) (UniProt P04150). Briefly: GR-GFP Redistribution (AID 450;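 active = compounds whose dose series gives a full or clear partial fitted curve of increased nuclear translocation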; note: potency is the fitted concentration of half-maximal effect). The settings on record: U2OS GR-GFP nuclear translocation, laser cytometry, 2 h.
Experiment [13] has as its target Cytochrome P450 3A4 (Homo sapiens) (UniProt P08684). Briefly: qHTS Assay for Inhibitors and Substrates of Cytochrome P450 3A4 (AID 884). Note: potency is the fitted concentration of half-maximal effect; nearly all actives have a fitted effect of over 50% in size. The settings on record: recombinant CYP3A4, Luciferin-PPXE luminescence; series mostly up to 57.1 µM. Put shortly: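 20 nM human CYP3A4 with 25 uM Luciferin-PPXE (at KM) in 200 mM KPO4, preincubated 10 min with compound; NADPH regeneration started a 60 min RT reaction. Luciferin detected by luminescence, normalized to 57 uM ketoconazole as full inhibition.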

In experiment [14] the target is Cytochrome P450 2D6 (Homo sapiens) (UniProt P10635). Nature of the experiment: qHTS Assay for Inhibitors and Substrates of Cytochrome P450 2D6 (AID 891). Note: potency is the fitted concentration of half-maximal effect; nearly all actives have a fitted effect of over 60% in size. The settings on record: recombinant CYP2D6, luciferin-ME EGE luminescence; series mostly up to 57.1 µM. Put shortly:
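Human CYP2D6 (5 nM) with 30 uM Luciferin-ME EGE (at Km) in 100 mM KPO4, compound preincubated 10 min, then NADPH regeneration system for 60 min at room temperature. Luciferin read by luminescence; normalized to 1.43 uM quinidine.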

A short description of experiment [15]: Confirmation and Secondary Assay for Modulators of Hemoglobin Beta Chain Splicing at IVS2 654 locus (AID 910).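 Note: HeLa cells stably carrying EGFP split by mutant beta-globin IVS2-654 intron; % of control where 0% means no effect.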 The settings on record: HeLa EGFP-654 splicing reporter, GFP fluorescence, 48 h; series mostly up to 38.3 µM. A digest of the protocol:
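HeLa cells stably expressing EGFP interrupted by β-globin IVS2-654 intron, seeded overnight in Opti-MEM/2% FCS, then treated 2 days at 37 °C. Restored splicing read as total peak GFP intensity per well by laser scanning cytometry (488 nm excitation, 500–520 nm emission); 500 nM antisense PNA as control.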

The nature of experiment [16]: Confirmation and Secondary Assay for Modulators of Hemoglobin Beta Chain Splicing at IVS2 705 locus (AID 930).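 Note: HeLa cells stably expressing the EGFP-705 splicing reporter; GFP fluorescence per well restored by corrected splicing of the IVS2-705 intron in EGFP; % of control where 0% means no effect.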 The settings on record: HeLa EGFP-705 splicing reporter, GFP fluorescence, 48 h; series mostly up to 38.3 µM. Put shortly:
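First, HeLa EGFP-705 cells are seeded at 500/well in Optimem with 2% FCS and left overnight. Next, compound or DMSO is added for 2 days. Finally wells are laser-scanned and total peak GFP intensity scored.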

In experiment [17] the target is Ubiquitin carboxyl-terminal hydrolase 1 (Homo sapiens) (UniProt O94782). Nature of the experiment: Inhibitors of USP1/UAF1: Pilot qHTS (AID 504865).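 Note: rhodamine fluorescence freed from ubiquitin-rhodamine substrate followed over time; top concentration of the series differs between compounds; % is set by controls: 0 for no effect and ±100 for the full control effect; nearly all actives have a fitted effect of over 35% in size.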 The settings on record: purified USP1/UAF1, Ub-rhodamine cleavage fluorescence; series mostly up to 54.9 µM. A digest of the protocol:
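Deubiquitinase activity followed as kinetic rhodamine fluorescence release from 150 nM Ub-Rho. 1 nM USP1/UAF1 with compound, after 15 min room-temperature preincubation, in HEPES pH 7.8 buffer containing TCEP, EDTA, BSA and Tween-20.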

In experiment [18] the target is Cytochrome P450 2C19 (Homo sapiens) (UniProt P33261). Nature of the experiment: qHTS Assay for Inhibitors and Substrates of Cytochrome P450 2C19 (AID 899). Note: potency is the fitted concentration of half-maximal effect; nearly all actives have a fitted effect of over 60% in size. The settings on record: recombinant CYP2C19, luciferin-H EGE luminescence; series mostly up to 57.1 µM. A digest of the protocol: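 Signal comes from luciferase acting on luciferin released by CYP2C19-mediated hydroxylation of Luciferin-H EGE, 10uM (KM). Assay mix: 5nM enzyme, 50mM KPO4; 60 min at 37C with NADPH regeneration. Data normalized against 57uM ketoconazole.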

The mark [19] stands for this setting: measured here: cell count channel max response.
The mark [20] stands for this setting: measured here: lipid channel max response.

Sequence of Glucocorticoid receptor (Homo sapiens) (P04150 whole entry, looked up, the tested form may be a part): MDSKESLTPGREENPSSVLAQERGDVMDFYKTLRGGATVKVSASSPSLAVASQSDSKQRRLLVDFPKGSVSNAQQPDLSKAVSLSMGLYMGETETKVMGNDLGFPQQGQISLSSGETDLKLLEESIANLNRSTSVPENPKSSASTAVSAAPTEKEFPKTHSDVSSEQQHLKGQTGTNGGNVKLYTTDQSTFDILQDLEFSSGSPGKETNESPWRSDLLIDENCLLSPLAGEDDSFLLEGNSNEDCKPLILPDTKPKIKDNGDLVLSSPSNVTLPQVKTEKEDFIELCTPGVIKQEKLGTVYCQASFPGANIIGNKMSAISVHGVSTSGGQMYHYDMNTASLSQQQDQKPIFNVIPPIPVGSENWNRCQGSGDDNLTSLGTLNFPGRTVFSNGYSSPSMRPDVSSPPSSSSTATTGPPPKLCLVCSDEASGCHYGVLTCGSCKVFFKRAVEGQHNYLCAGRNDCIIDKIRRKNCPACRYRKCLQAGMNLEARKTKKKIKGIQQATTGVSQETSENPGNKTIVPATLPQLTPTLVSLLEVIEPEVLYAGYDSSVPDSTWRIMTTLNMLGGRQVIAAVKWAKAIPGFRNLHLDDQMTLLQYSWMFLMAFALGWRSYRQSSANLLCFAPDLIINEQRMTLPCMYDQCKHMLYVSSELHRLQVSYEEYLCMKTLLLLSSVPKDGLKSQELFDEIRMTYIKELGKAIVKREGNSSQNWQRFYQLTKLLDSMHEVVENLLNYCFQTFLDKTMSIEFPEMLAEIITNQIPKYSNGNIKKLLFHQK
Sequence of Lysosomal acid glucosylceramidase (Homo sapiens) (P04062 whole entry, looked up): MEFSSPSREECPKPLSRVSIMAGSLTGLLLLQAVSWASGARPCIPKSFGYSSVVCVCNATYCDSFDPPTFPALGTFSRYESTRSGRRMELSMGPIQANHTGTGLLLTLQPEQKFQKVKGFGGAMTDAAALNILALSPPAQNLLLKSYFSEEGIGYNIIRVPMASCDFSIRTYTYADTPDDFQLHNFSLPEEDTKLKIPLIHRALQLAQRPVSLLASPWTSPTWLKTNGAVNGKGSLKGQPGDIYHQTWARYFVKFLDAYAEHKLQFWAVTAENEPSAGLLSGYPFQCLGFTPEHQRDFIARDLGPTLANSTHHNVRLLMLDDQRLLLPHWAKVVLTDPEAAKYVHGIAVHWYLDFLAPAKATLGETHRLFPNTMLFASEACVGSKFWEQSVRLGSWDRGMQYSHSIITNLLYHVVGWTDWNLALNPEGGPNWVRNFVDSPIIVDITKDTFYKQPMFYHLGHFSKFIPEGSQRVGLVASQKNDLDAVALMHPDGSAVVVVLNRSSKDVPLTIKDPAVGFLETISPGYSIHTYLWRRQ
Sequence of Cytochrome P450 3A4 (Homo sapiens) (P08684 whole entry, looked up): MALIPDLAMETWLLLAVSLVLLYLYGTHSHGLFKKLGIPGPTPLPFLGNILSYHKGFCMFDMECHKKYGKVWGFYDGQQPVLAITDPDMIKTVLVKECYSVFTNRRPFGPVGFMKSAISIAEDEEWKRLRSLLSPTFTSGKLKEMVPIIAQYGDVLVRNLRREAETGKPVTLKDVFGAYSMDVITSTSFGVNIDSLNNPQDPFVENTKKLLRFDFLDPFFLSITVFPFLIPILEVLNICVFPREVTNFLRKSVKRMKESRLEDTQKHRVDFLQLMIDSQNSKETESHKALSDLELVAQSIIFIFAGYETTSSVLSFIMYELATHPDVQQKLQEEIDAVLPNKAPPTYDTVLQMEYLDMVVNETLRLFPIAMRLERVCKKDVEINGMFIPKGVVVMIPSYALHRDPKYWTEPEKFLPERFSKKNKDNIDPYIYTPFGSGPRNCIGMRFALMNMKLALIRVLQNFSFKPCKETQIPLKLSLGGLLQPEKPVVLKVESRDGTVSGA
Sequence of Cytochrome P450 1A2 (Homo sapiens) (P05177 whole entry, looked up): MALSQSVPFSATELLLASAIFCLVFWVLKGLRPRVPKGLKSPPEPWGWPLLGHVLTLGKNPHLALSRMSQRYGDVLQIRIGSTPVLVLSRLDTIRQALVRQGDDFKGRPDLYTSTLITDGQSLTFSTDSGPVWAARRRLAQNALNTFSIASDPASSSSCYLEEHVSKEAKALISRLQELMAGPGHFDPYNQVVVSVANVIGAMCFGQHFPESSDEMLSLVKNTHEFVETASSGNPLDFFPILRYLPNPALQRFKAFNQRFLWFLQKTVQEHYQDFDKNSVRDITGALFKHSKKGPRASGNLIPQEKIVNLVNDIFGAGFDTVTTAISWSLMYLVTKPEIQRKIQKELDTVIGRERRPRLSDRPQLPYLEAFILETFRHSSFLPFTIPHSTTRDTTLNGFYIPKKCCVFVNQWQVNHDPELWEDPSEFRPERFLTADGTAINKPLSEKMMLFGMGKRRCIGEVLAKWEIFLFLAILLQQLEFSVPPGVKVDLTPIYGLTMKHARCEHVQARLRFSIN
Sequence of 3',5'-cyclic-AMP phosphodiesterase 4B (Homo sapiens) (Q07343 whole entry, looked up): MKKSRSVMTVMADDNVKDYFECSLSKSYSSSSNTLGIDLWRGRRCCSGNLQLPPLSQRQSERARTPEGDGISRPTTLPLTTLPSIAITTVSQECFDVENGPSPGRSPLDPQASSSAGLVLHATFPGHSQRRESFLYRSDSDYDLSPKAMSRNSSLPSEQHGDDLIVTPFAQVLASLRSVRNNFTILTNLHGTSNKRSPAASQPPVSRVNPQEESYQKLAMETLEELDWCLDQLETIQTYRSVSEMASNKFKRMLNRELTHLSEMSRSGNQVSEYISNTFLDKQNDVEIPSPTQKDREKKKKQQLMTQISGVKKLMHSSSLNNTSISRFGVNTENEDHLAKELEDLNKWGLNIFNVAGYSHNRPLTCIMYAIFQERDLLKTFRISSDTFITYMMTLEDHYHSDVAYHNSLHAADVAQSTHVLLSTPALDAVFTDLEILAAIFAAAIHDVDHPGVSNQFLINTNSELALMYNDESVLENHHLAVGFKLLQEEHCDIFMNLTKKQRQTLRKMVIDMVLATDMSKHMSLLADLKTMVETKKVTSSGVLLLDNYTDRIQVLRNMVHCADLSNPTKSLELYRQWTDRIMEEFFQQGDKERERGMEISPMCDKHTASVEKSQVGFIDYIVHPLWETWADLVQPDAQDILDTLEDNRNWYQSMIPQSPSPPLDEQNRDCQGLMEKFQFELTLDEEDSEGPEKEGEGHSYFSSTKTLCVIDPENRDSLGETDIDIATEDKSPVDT
Sequence of Ubiquitin carboxyl-terminal hydrolase 1 (Homo sapiens) (O94782 whole entry, looked up): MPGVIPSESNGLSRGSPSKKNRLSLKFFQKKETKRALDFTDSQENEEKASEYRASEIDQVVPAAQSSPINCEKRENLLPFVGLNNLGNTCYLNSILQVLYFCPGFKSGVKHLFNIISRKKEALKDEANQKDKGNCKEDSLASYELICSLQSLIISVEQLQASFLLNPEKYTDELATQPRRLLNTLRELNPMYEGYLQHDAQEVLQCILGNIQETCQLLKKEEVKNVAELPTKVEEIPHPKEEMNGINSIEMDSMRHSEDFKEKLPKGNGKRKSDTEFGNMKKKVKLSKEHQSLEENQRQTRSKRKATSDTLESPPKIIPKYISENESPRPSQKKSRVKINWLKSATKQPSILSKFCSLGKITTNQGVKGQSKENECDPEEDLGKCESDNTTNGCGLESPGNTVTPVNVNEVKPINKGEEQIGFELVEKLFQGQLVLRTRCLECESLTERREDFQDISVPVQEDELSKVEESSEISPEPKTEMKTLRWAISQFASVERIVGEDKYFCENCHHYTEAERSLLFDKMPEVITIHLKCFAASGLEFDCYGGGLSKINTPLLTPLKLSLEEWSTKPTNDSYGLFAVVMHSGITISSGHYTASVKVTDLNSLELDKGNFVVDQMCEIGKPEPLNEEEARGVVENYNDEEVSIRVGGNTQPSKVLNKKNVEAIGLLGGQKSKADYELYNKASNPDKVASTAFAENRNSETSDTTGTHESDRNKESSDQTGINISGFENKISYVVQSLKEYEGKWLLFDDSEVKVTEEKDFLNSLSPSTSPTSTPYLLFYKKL
Sequence of Cytochrome P450 2D6 (Homo sapiens) (P10635 whole entry, looked up): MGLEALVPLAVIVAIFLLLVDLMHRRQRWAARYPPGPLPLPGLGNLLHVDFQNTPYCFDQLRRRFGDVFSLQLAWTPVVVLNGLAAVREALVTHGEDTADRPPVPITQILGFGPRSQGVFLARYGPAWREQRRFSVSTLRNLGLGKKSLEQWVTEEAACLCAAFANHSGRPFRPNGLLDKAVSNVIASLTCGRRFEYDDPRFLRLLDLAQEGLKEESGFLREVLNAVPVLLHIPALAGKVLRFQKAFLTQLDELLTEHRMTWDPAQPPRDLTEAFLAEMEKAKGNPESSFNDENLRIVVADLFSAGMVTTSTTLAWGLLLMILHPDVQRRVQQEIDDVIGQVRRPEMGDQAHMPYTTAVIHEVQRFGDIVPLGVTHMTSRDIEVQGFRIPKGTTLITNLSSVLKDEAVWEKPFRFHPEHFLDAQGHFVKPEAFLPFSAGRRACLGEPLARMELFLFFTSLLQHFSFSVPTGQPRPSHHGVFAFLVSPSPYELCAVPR
Sequence of Cytochrome P450 2C19 (Homo sapiens) (P33261 whole entry, looked up): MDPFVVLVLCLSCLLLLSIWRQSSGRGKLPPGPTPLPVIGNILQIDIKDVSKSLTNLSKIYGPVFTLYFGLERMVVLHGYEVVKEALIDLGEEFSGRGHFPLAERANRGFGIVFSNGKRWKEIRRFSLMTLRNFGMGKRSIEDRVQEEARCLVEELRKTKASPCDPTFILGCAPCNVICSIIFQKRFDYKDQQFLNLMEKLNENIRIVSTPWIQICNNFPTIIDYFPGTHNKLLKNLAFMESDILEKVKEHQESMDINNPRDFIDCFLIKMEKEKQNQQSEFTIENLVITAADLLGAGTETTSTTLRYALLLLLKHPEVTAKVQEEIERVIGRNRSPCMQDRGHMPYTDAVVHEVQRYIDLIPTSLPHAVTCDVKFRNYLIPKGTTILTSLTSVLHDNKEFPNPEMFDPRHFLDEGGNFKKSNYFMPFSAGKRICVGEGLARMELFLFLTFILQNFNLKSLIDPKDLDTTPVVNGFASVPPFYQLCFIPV

Take `CC(=O)N1CCC2(CC1)CN(Cc1ccc(C#N)cc1)C2`: the Potency is > 11.4 µM (inactive) in experiment [1] and > 46 µM (inactive) in [3]. Besides, the activity change, negative = inhibition in experiment [2] is 0.883% (inactive); in experiment [6], -1.35% (inactive). The Potency result in [4] and in experiment [5] was “inactive” throughout. The max response in [6] (setting [19]) is -0.767%; in experiment [6] (setting [20]), -0.217%. In addition, the result in experiment [7] was inactive.

Turning to `CC(C)CN1CCCC2(CCN(C(=O)c3cnccn3)CC2)C1`, the figures for the Potency in [1] and in [3] were > 11.4 µM (inactive) and > 46 µM (inactive), respectively. Further, the Potency result in experiment [8], in [4], in experiment [5] and in [10] was “inactive” in each case. Further, the activity, negative = inhibition in experiment [9] was 7.99% (inactive). In addition, the activity change, negative = inhibition in experiment [6] is 1.42% (inactive). Besides, the max response was found to be 5.13% in [6] (setting [19]) and 9.23% in [6] (setting [20]). For the same compound, in [7], the result was inactive.

In the case of `c1nc(NCCN2CCOCC2)c2cc(-c3ccc4c(c3)OCO4)ccc2n1`, the activity change, negative = inhibition is -13.5% (inactive) in experiment [11], 1.02% (inactive) in experiment [2] and 10.6% (inactive) in [6]. The Potency is 2.51 µM (active) in experiment [8]; > 46 µM (inactive) in experiment [12]; > 46 µM (inactive) in experiment [3]; 5.01 µM (active) in experiment [13]; 7.94 µM (active) in [14]. In experiment [9], the activity, negative = inhibition is -4.03% (inactive). Further, the Potency result in experiment [4], in experiment [5], in [10], in experiment [15] and in experiment [17] was “inactive” throughout. Besides, the call in [16] and in [7] was inactive. For the same compound, the max response worked out at 2.73% in experiment [6] (setting [19]) and 12.8% in experiment [6] (setting [20]).

Take `COc1ccc(-c2nc3cnc(N4CCNCC4)nc3n(C)c2=O)cc1`: the Potency in experiment [1] is > 11.4 µM (inactive); in experiment [8] it was 12.6 µM (active); in [12], > 9.22 µM (inactive); in experiment [3], > 46 µM (inactive). The Potency entry in [4], in experiment [5] and in experiment [10] was “inactive” throughout. Also, the activity change, negative = inhibition in experiment [6] is 4.15% (inactive). In addition, the max response in experiment [6] (setting [19]) turned out to be 15.8%; in [6] (setting [20]), 21.9%. Moreover, the result in experiment [7] was inactive.

For the compound `COc1ccc(CNc2nc(-c3ccc(C(=O)N(C)C)cc3)nc3ccccc23)c(OC)c1`, the values for the Potency in [1], in experiment [8] and in experiment [3] were > 11.4 µM (inactive), 15.8 µM (active) and > 46 µM (inactive), respectively. Further, the Potency entry in experiment [4], in experiment [10], in experiment [15] and in experiment [17] was “inactive” each time. For the same compound, the call in [16] and in experiment [7] was inactive. For the same compound, the activity change, negative = inhibition in [6] is 6.93% (inactive). The max response in [6] (setting [19]) is -11.3%; in [6] (setting [20]), 8.44%.

For the compound `O=C(Oc1ccccc1)N1CCC[C@@]2(CCN(c3ccncc3)C2)C1`, the Potency in [1] is > 11.4 µM (inactive); in experiment [8] it was 20 µM (active); in experiment [3], > 46 µM (inactive); in experiment [18], 5.01 µM (active). The activity, negative = inhibition in experiment [9] was -2.61% (inactive). In addition, the Potency result in experiment [4] and in experiment [5] was “inactive” each time. The activity change, negative = inhibition in experiment [6] is 4.19% (inactive). The values for the max response in experiment [6] (setting [19]) and in experiment [6] (setting [20]) were 13.6% and 23.8%, respectively. Moreover, the result in experiment [7] was inactive.

`CCNc1ncc2nc(-c3ccc(OC)cc3)c(=O)n(Cc3cccc(OC)c3)c2n1`: the Potency in [1] was > 11.4 µM (inactive); in experiment [8], 15.8 µM (active); in [12] it was > 9.22 µM (inactive); in experiment [3] it was > 46 µM (inactive). The Potency result in experiment [4] and in experiment [10] was “inactive” throughout. Besides, the activity change, negative = inhibition in experiment [6] is -12% (inactive). Further, the figures for the max response in experiment [6] (setting [19]) and in experiment [6] (setting [20]) were -21.5% and -29.7%, respectively. Further, the result in [7] was inactive.
